This is part of a sample that, as a whole, favours compounds with a hit. Of some 83,000 tested, about 20% had one in any assay.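 Negative percent growth values reflect cell death: -40 means 40% of the cells present at the start died, and -100 means all died.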 Calls of active or inactive are those of the source. The calls were made as follows: active = growth percent below 10; inactive = the rest.
How the values were obtained:
Test in all cases: NCI-60 one-dose screen, 48 h (100 = growth as untreated, 0 = no growth, -100 = all killed)
Details in all cases: 10 µM unless noted
NCI-H23 lung = tested on: NCI-H23 lung
NCI-H226 lung = tested on: NCI-H226 lung
NCI-H322M lung = tested on: NCI-H322M lung
HOP-62 NSCLC = tested on: HOP-62 NSCLC
NCI-H460 lung = tested on: NCI-H460 lung
NCI-H522 lung = tested on: NCI-H522 lung
A549/ATCC NSCLC = tested on: A549/ATCC NSCLC
786-0 renal = tested on: 786-0 renal
COLO 205 colon = tested on: COLO 205 colon
DU-145 prostate = tested on: DU-145 prostate
K-562 leukemia = tested on: K-562 leukemia
MALME-3M melanoma = tested on: MALME-3M melanoma
MDA-MB-231 breast = tested on: MDA-MB-231 breast
RXF 393 renal = tested on: RXF 393 renal
SF-268 CNS = tested on: SF-268 CNS
SF-295 CNS = tested on: SF-295 CNS
SF-539 CNS = tested on: SF-539 CNS
UACC-257 melanoma = tested on: UACC-257 melanoma
M14 melanoma = tested on: M14 melanoma

Measured: growth

COc1ccc(-c2cnc(-c3ccncc3-c3cccc(OC)c3)o2)cc1
inactive: NCI-H23 lung 19.4% | NCI-H226 lung 15.3% | NCI-H322M lung 56.3% | HOP-62 NSCLC 26.3% | A549/ATCC NSCLC 30.7% | 786-0 renal 24.8% | MALME-3M melanoma 92% | RXF 393 renal 43.1% | SF-268 CNS 18.2% | UACC-257 melanoma 83.6% | M14 melanoma 23.9%
active: NCI-H460 lung 7.36% | NCI-H522 lung -59.9% | COLO 205 colon -44.1% | DU-145 prostate 0.973% | K-562 leukemia 7.13% | MDA-MB-231 breast -9.9% | SF-295 CNS -8.54% | SF-539 CNS -0.0741%

CC(C)CCSc1nc(Nc2ccccc2)c(C#N)c(-c2ccc(F)cc2)n1
inactive: NCI-H23 lung 74.4% | NCI-H226 lung 90.7% | NCI-H322M lung 49.8% | HOP-62 NSCLC 56.5% | NCI-H522 lung 61% | A549/ATCC NSCLC 25.3% | COLO 205 colon 18.6% | DU-145 prostate 82.3% | K-562 leukemia 38.8% | MALME-3M melanoma 68.4% | MDA-MB-231 breast 46.2% | RXF 393 renal 82% | SF-268 CNS 79.1% | SF-295 CNS 34.5% | SF-539 CNS 52.7% | UACC-257 melanoma 52.7% | M14 melanoma 70.1%
active: NCI-H460 lung 6.55% | 786-0 renal -9.8%

CCCCCCCCCCCCCCCCCC(=O)OCCCCCCCCCCCCC
inactive: NCI-H23 lung 108% | NCI-H226 lung 97.2% | NCI-H322M lung 130% | HOP-62 NSCLC 125% | NCI-H460 lung 117% | NCI-H522 lung 111% | A549/ATCC NSCLC 99.5% | 786-0 renal 119% | COLO 205 colon 121% | DU-145 prostate 117% | K-562 leukemia 119% | MALME-3M melanoma 130% | MDA-MB-231 breast 135% | RXF 393 renal 109% | SF-268 CNS 106% | SF-295 CNS 117% | SF-539 CNS 101% | UACC-257 melanoma 108% | M14 melanoma 114%

C[Si](C)(C)C(c1ccccc1)c1ccccc1
inactive: NCI-H23 lung 99.5% | NCI-H226 lung 113% | NCI-H322M lung 105% | HOP-62 NSCLC 105% | NCI-H460 lung 106% | NCI-H522 lung 98.2% | A549/ATCC NSCLC 91.1% | 786-0 renal 110% | COLO 205 colon 105% | DU-145 prostate 102% | K-562 leukemia 86.7% | MALME-3M melanoma 90.2% | MDA-MB-231 breast 123% | RXF 393 renal 126% | SF-268 CNS 104% | SF-295 CNS 109% | SF-539 CNS 111% | UACC-257 melanoma 109% | M14 melanoma 108%

Cc1ccc(C(CN(C)C)C(=O)c2ccccc2)cc1 (centres undefined)
active: NCI-H522 lung -66.4% | 786-0 renal -20.7% | K-562 leukemia -26.8%
inactive: NCI-H23 lung 71.5% | NCI-H226 lung 80.9% | NCI-H322M lung 101% | HOP-62 NSCLC 101% | NCI-H460 lung 71.7% | A549/ATCC NSCLC 81.7% | COLO 205 colon 43.5% | DU-145 prostate 34.7% | MALME-3M melanoma 79.8% | MDA-MB-231 breast 25.4% | RXF 393 renal 43.6% | SF-268 CNS 25.9% | SF-295 CNS 85.6% | SF-539 CNS 57.6% | UACC-257 melanoma 49.1% | M14 melanoma 31.6%

CN(C)CCNC(=O)n1cc(-c2ccncc2)c(-c2cc(O)cc(Cl)c2)n1
inactive: NCI-H23 lung 108% | NCI-H226 lung 102% | NCI-H322M lung 128% | HOP-62 NSCLC 98.2% | NCI-H460 lung 93.5% | NCI-H522 lung 115% | A549/ATCC NSCLC 107% | 786-0 renal 81.4% | COLO 205 colon 88.6% | DU-145 prostate 102% | K-562 leukemia 74.8% | MDA-MB-231 breast 88.6% | RXF 393 renal 84.4% | SF-268 CNS 96.8% | SF-295 CNS 117% | SF-539 CNS 82.5% | UACC-257 melanoma 40.6% | M14 melanoma 27.6%
active: MALME-3M melanoma 6.11%

CS(=O)(=O)c1ccc(Cl)c([N+](=O)[O-])c1
inactive: NCI-H23 lung 103% | NCI-H226 lung 107% | NCI-H322M lung 149% | HOP-62 NSCLC 105% | NCI-H460 lung 86.9% | NCI-H522 lung 95.8% | A549/ATCC NSCLC 119% | 786-0 renal 98.3% | COLO 205 colon 111% | DU-145 prostate 33.9% | MALME-3M melanoma 132% | MDA-MB-231 breast 109% | RXF 393 renal 113% | SF-268 CNS 81.5% | SF-295 CNS 102% | SF-539 CNS 102% | UACC-257 melanoma 116% | M14 melanoma 108%
active: K-562 leukemia 1.69%

CC(C)[C@@]12C[C@@H](OC(=O)C3CO3)[C@@](C)(O1)[C@@H]1CC[C@@H](C)[C@H]1[C@@H]2OC(=O)/C=C/c1ccccc1 (some centres undefined)
inactive: NCI-H23 lung 85.9% | NCI-H226 lung 68.3% | NCI-H322M lung 83.9% | HOP-62 NSCLC 76.6% | NCI-H460 lung 101% | NCI-H522 lung 72.8% | A549/ATCC NSCLC 75.7% | 786-0 renal 95.5% | COLO 205 colon 107% | DU-145 prostate 107% | K-562 leukemia 105% | MALME-3M melanoma 84% | MDA-MB-231 breast 76.6% | RXF 393 renal 67% | SF-268 CNS 67.2% | SF-295 CNS 101% | SF-539 CNS 90.7% | UACC-257 melanoma 74.7% | M14 melanoma 101%

CCCCOC(=O)c1cc(O)c(O)c(O)c1
inactive: NCI-H23 lung 88.2% | NCI-H226 lung 96.7% | NCI-H322M lung 86.5% | HOP-62 NSCLC 76.2% | NCI-H460 lung 58.9% | A549/ATCC NSCLC 64.7% | 786-0 renal 79.2% | COLO 205 colon 101% | DU-145 prostate 74% | K-562 leukemia 66.3% | MALME-3M melanoma 122% | MDA-MB-231 breast 66.4% | RXF 393 renal 82% | SF-268 CNS 53.5% | SF-295 CNS 102% | SF-539 CNS 48.5% | UACC-257 melanoma 96.4% | M14 melanoma 84.1%
active: NCI-H522 lung -1.17%

CS(=O)(=O)c1ccc(C(=O)N/N=C/c2ccccc2O)cc1
inactive: NCI-H23 lung 54.8% | NCI-H226 lung 55.2% | NCI-H322M lung 38.4% | HOP-62 NSCLC 28.3% | NCI-H460 lung 14.1% | NCI-H522 lung 15.1% | A549/ATCC NSCLC 38.8% | 786-0 renal 33% | COLO 205 colon 31.2% | DU-145 prostate 40.4% | K-562 leukemia 40.5% | MALME-3M melanoma 63.5% | MDA-MB-231 breast 47.4% | RXF 393 renal 53% | SF-268 CNS 38.4% | SF-295 CNS 38% | SF-539 CNS 55.3% | UACC-257 melanoma 22.6% | M14 melanoma 32.5%

CNCCCn1c2c(c3ccc(Cl)cc3c1=O)C(=O)c1cc(OC)cnc1-2
active: NCI-H460 lung -77.3% | A549/ATCC NSCLC -88.5% | 786-0 renal -85.1% | DU-145 prostate -85.2% | K-562 leukemia -66%
inactive: NCI-H23 lung 34% | NCI-H226 lung 43% | NCI-H322M lung 61.8% | HOP-62 NSCLC 17.6% | NCI-H522 lung 10.1% | COLO 205 colon 51.9% | MALME-3M melanoma 72.8% | MDA-MB-231 breast 77.3% | RXF 393 renal 61.2% | SF-268 CNS 34.7% | SF-295 CNS 14.6% | SF-539 CNS 29.1% | UACC-257 melanoma 56.9% | M14 melanoma 36%

COc1cc2c(=O)n(CCCN(C)C)c3c4cc[nH]c4ncc3c2cc1OC
inactive: NCI-H23 lung 41.4% | NCI-H226 lung 37.1% | NCI-H322M lung 42.6% | HOP-62 NSCLC 11.8% | NCI-H460 lung 17.6% | A549/ATCC NSCLC 44.1% | 786-0 renal 33.7% | COLO 205 colon 13.2% | DU-145 prostate 30.8% | K-562 leukemia 54.3% | MALME-3M melanoma 62.4% | MDA-MB-231 breast 50.8% | RXF 393 renal 23.1% | SF-268 CNS 28.3% | SF-295 CNS 29.2% | SF-539 CNS 73.3% | UACC-257 melanoma 87.9% | M14 melanoma 40.5%
active: NCI-H522 lung 0.675%

COc1cc(OC)c2sc(-c3ccc(-n4cncc4-c4ccc(OC)c(N)c4)cc3)nc2c1
inactive: NCI-H23 lung 87.4% | NCI-H226 lung 94% | NCI-H322M lung 105% | HOP-62 NSCLC 117% | NCI-H460 lung 78% | NCI-H522 lung 79.9% | A549/ATCC NSCLC 62.7% | 786-0 renal 79.2% | COLO 205 colon 111% | DU-145 prostate 93.5% | K-562 leukemia 54.7% | MALME-3M melanoma 82.4% | MDA-MB-231 breast 75.5% | RXF 393 renal 75.4% | SF-268 CNS 87.3% | SF-295 CNS 69.4% | SF-539 CNS 84.1% | UACC-257 melanoma 94.3% | M14 melanoma 79.9%

CCn1c(=O)c(C(=O)NCCCO)c(O)c2ccccc21
active: RXF 393 renal -24.8%
inactive: NCI-H23 lung 110% | NCI-H226 lung 99.1% | NCI-H322M lung 134% | HOP-62 NSCLC 101% | NCI-H460 lung 111% | NCI-H522 lung 101% | A549/ATCC NSCLC 103% | 786-0 renal 106% | COLO 205 colon 110% | DU-145 prostate 122% | K-562 leukemia 89.9% | MALME-3M melanoma 123% | MDA-MB-231 breast 106% | SF-268 CNS 94.3% | SF-295 CNS 110% | SF-539 CNS 96.8% | UACC-257 melanoma 125% | M14 melanoma 124%

COc1cccc(/C=N\Nc2ccc([N+](=O)[O-])cn2)c1O
inactive: NCI-H23 lung 38% | NCI-H226 lung 81.5% | NCI-H322M lung 32% | HOP-62 NSCLC 46.4% | NCI-H460 lung 18% | NCI-H522 lung 12.7% | A549/ATCC NSCLC 57% | 786-0 renal 64.5% | COLO 205 colon 134% | DU-145 prostate 51.6% | K-562 leukemia 44.1% | MALME-3M melanoma 60.9% | MDA-MB-231 breast 42.4% | RXF 393 renal 72.8% | SF-268 CNS 37.1% | SF-539 CNS 50.6% | UACC-257 melanoma 16.2% | M14 melanoma 38.8%
active: SF-295 CNS 3.86%

Clc1cccc(CNc2c3ccccc3nc3ccccc23)c1
inactive: NCI-H23 lung 32% | NCI-H226 lung 48% | NCI-H322M lung 31.3% | HOP-62 NSCLC 45.5% | NCI-H460 lung 14.2% | NCI-H522 lung 41.7% | A549/ATCC NSCLC 27.9% | 786-0 renal 25.2% | DU-145 prostate 31.6% | MALME-3M melanoma 45% | MDA-MB-231 breast 29.4% | RXF 393 renal 19% | SF-268 CNS 60.6% | SF-295 CNS 20.8% | UACC-257 melanoma 45.4% | M14 melanoma 35.5%
active: COLO 205 colon 0.537% | K-562 leukemia 5.03% | SF-539 CNS 9.28%

— PubChem BioAssay (NCI)
